# Measured values: the supplement of paper PMC4022240
# ± gives the standard deviation.
# T1: HaloTag-ATRX ADD domain (163-292)
# T1 chain: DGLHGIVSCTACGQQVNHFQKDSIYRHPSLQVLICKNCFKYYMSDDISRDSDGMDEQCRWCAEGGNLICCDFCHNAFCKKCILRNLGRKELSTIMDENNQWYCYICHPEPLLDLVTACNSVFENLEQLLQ
# Key:
# Test in all cases: peptide microarray binding signal (635 nm), min-max normalized on array (fraction of array maximum); higher = stronger binding
# [1] = target: T1, HaloTag-ATRX ADD domain (163-292)
# Method: (§1)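 Histone 13-mer peptides were synthesized as cellulose conjugates with a C-terminal 20-atom PEG linker and printed in triplicate on nitrocellulose. The sequence given is the unmodified backbone; PTMs (Kme1/2/3, Kac, Sph/Tph, Rme/Rme2a/Rme2s, Rcit) are listed in the label and the 'peptide modifications' condition. Slides were probed at 4 °C for 1 h with biotin-labelled (HQ)5-HaloTag reader fusions (ATRX-ADD, ING2-PHD) then streptavidin-Alexa647, or with rabbit histone antibodies then anti-rabbit Alexa647. The mean 635 nm signal of the triplicate spots was scaled 0-1 between the lowest and highest values on each array.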
# [2] = target: HaloTag-ING2 PHD (mouse Ing2 200-280)
# Method: as §1
# [3] = target: anti-H3K4me3 antibody ab8580
# Method: as §1
# [4] = target: anti-H3K9me3 antibody ab8898
# Method: as §1
# [5] = peptide region: H3 1-13, peptide modifications: H3T3ph, binder concentration: 1:2,000 dilution
# [6] = peptide region: H3 1-13, peptide modifications: H3T3ph, binder concentration: 1:10,000 dilution
# [7] = peptide region: H3 5-17, peptide modifications: H3K9ac H3K14me2, binder concentration: 1:2,000 dilution
# [8] = peptide region: H3 5-17, peptide modifications: H3K9ac H3K14me2, binder concentration: 1:10,000 dilution
# [9] = peptide region: H3 1-13, peptide modifications: H3T6ph H3K9ac, binder concentration: 1:2,000 dilution
# [10] = peptide region: H3 1-13, peptide modifications: H3T6ph H3K9ac, binder concentration: 1:10,000 dilution
# [11] = peptide region: H3 1-13, peptide modifications: H3T6ph H3R8me2s, binder concentration: 1:2,000 dilution
# [12] = peptide region: H3 1-13, peptide modifications: H3T6ph H3R8me2s, binder concentration: 1:10,000 dilution
# [13] = peptide region: H3 5-17, peptide modifications: H3K9ac H3K14me1, binder concentration: 1:2,000 dilution
# [14] = peptide region: H3 5-17, peptide modifications: H3K9ac H3K14me1, binder concentration: 1:10,000 dilution
binder,measurement,setting,value
ARTKQTARKSTGG [H3 1-13 A R Tph K Q T A R K S T G G],peptide microarray binding signal,"[1]; peptide region: H3 1-13, peptide modifications: H3T3ph, binder concentration: 50 nM",0.01044 ± 0.0001
same,peptide microarray binding signal,"[1]; peptide region: H3 1-13, peptide modifications: H3T3ph, binder concentration: 500 nM",0.0136 ± 0.0015
same,peptide microarray binding signal,"[2]; peptide region: H3 1-13, peptide modifications: H3T3ph, binder concentration: 10 nM",0.0146 ± 0.00026
same,peptide microarray binding signal,"[2]; peptide region: H3 1-13, peptide modifications: H3T3ph, binder concentration: 100 nM",0.0137 ± 0.0036
same,peptide microarray binding signal,[3]; [5],0.00119 ± 5e-05
same,peptide microarray binding signal,[3]; [6],0.002568 ± 2.3e-05
same,peptide microarray binding signal,[4]; [5],0.00137 ± 6.5e-05
same,peptide microarray binding signal,[4]; [6],0.002998 ± 2.6e-05
QTARKSTGGKAPR [H3 5-17 Q T A R Kac S T G G Kme2 A P R],peptide microarray binding signal,"[1]; peptide region: H3 5-17, peptide modifications: H3K9ac H3K14me2, binder concentration: 50 nM",0.00746 ± 0.00033
same,peptide microarray binding signal,"[1]; peptide region: H3 5-17, peptide modifications: H3K9ac H3K14me2, binder concentration: 500 nM",0.0201 ± 0.0018
same,peptide microarray binding signal,"[2]; peptide region: H3 5-17, peptide modifications: H3K9ac H3K14me2, binder concentration: 10 nM",0.0147 ± 0.0015
same,peptide microarray binding signal,"[2]; peptide region: H3 5-17, peptide modifications: H3K9ac H3K14me2, binder concentration: 100 nM",0.0485 ± 0.015
same,peptide microarray binding signal,[3]; [7],0.0108 ± 0.00077
same,peptide microarray binding signal,[3]; [8],0.00468 ± 0.00039
same,peptide microarray binding signal,[4]; [7],0.0189 ± 0.00074
same,peptide microarray binding signal,[4]; [8],0.406 ± 0.064
ARTKQTARKSTGG [H3 1-13 A R T K Q Tph A R Kac S T G G],peptide microarray binding signal,"[1]; peptide region: H3 1-13, peptide modifications: H3T6ph H3K9ac, binder concentration: 50 nM",0.00724 ± 0.00023
same,peptide microarray binding signal,"[1]; peptide region: H3 1-13, peptide modifications: H3T6ph H3K9ac, binder concentration: 500 nM",0.0156 ± 0.0012
same,peptide microarray binding signal,"[2]; peptide region: H3 1-13, peptide modifications: H3T6ph H3K9ac, binder concentration: 10 nM",0.0307 ± 0.002
same,peptide microarray binding signal,"[2]; peptide region: H3 1-13, peptide modifications: H3T6ph H3K9ac, binder concentration: 100 nM",0.0441 ± 0.0085
same,peptide microarray binding signal,[3]; [9],0.00995 ± 0.00061
same,peptide microarray binding signal,[3]; [10],0.00622 ± 0.00014
same,peptide microarray binding signal,[4]; [9],0.00527 ± 0.00089
same,peptide microarray binding signal,[4]; [10],0.00294 ± 0.00011
ARTKQTARKSTGG [H3 1-13 A R T K Q Tph A Rme2s K S T G G],peptide microarray binding signal,"[1]; peptide region: H3 1-13, peptide modifications: H3T6ph H3R8me2s, binder concentration: 50 nM",0.0201 ± 0.0019
same,peptide microarray binding signal,"[1]; peptide region: H3 1-13, peptide modifications: H3T6ph H3R8me2s, binder concentration: 500 nM",0.0152 ± 0.0026
same,peptide microarray binding signal,"[2]; peptide region: H3 1-13, peptide modifications: H3T6ph H3R8me2s, binder concentration: 10 nM",0.0119 ± 0.00043
same,peptide microarray binding signal,"[2]; peptide region: H3 1-13, peptide modifications: H3T6ph H3R8me2s, binder concentration: 100 nM",0.0145 ± 0.00066
same,peptide microarray binding signal,[3]; [11],0.00287 ± 9.2e-05
same,peptide microarray binding signal,[3]; [12],0.000571
same,peptide microarray binding signal,[4]; [11],0.0029 ± 6.7e-05
same,peptide microarray binding signal,[4]; [12],0.00646 ± 0.0018
QTARKSTGGKAPR [H3 5-17 Q T A R Kac S T G G Kme A P R],peptide microarray binding signal,"[1]; peptide region: H3 5-17, peptide modifications: H3K9ac H3K14me1, binder concentration: 50 nM",0.00746 ± 0.00018
same,peptide microarray binding signal,"[1]; peptide region: H3 5-17, peptide modifications: H3K9ac H3K14me1, binder concentration: 500 nM",0.024 ± 0.0017
same,peptide microarray binding signal,"[2]; peptide region: H3 5-17, peptide modifications: H3K9ac H3K14me1, binder concentration: 10 nM",0.023 ± 0.0062
same,peptide microarray binding signal,"[2]; peptide region: H3 5-17, peptide modifications: H3K9ac H3K14me1, binder concentration: 100 nM",0.0497 ± 0.004
same,peptide microarray binding signal,[3]; [13],0.00345 ± 0.00048
same,peptide microarray binding signal,[3]; [14],0.00205 ± 3.8e-05
same,peptide microarray binding signal,[4]; [13],0.0192 ± 0.002
same,peptide microarray binding signal,[4]; [14],0.00882 ± 0.00058
